Measurements as given in PubChem BioAssay AID1159580 (chemical genetic matrix, 2015).
In all, about 5,500 compounds went through this assay and about 2,000 (36%) were called active. Not shown: some 18% with an inconclusive outcome. The list shows a part of the results. Unmarked numbers belong to inactive results. Rule as the data show it: active = normalized growth mostly below about 0.91 (no sharp cut-off); inconclusive = no clear call, values can overlap the other calls; inactive = mostly above about 0.92.

Assay: chemical genetic growth profiling, strain panel (AID 1159580);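 also: tested at 20 µM; growth read once vehicle control cultures reached saturation at 30 °C; 1 = growth at the plate median or of vehicle wells; lower values mean less growth of the strain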
Conditions: S. cerevisiae deletion strains, growth OD
[1] = locus YHR030C, strain SLT2, hits give low values

Cc1onc(-c2ccccc2)c1C(=O)Sc1ccc(C(F)(F)F)cn1
normalized growth (locus YAR019C, strain CDC15, hits give low values): 0.941 | normalized growth (locus YBL105C, strain PKC1, hits give low values): 0.961 | normalized growth (locus YBR135W, strain CKS1, hits give low values): 0.965 | normalized growth (locus YBR136W, strain MEC1, hits give low values): 0.955 | normalized growth (locus YBR160W, strain CDC28, hits give low values): 0.967 | normalized growth (locus YDL017W, strain CDC7, hits give low values): 0.967 | normalized growth (locus YDL028C, strain MPS1, hits give low values): 0.958 | normalized growth (locus YDL108W, strain KIN28, hits give low values): 0.974 | normalized growth (locus YDL132W, strain cdc53, hits give low values): 0.951 | normalized growth (locus YDL214C, strain PRR2, hits give low values): 0.217 (active) | normalized growth (locus YDR052C, strain DBF4, hits give low values): 0.977 | normalized growth (locus YDR054C, strain cdc34, hits give low values): 0.937 | normalized growth (locus YDR226W, strain ADK1, hits give low values): 0.963 | normalized growth (locus YDR477W, strain SNF1, hits give low values): 0.187 (active) | normalized growth (locus YER123W, strain YCK3, hits give low values): 0.465 (active) | normalized growth (locus YER133W, strain GLC7, hits give low values): 0.249 (active) | normalized growth (locus YFL009W, strain cdc4, hits give low values): 0.951 | normalized growth (locus YFL029C, strain CAK1, hits give low values): 0.949 | normalized growth (locus YFR003C, strain YPI1, hits give low values): 0.971 | normalized growth (locus YFR019W, strain FAB1, hits give low values): 0.739 (active) | normalized growth (locus YFR028C, strain CDC14, hits give low values): 0.968 | normalized growth (locus YGR040W, strain KSS1, hits give low values): 0.227 (active) | normalized growth (locus YGR052W, strain FMP48, hits give low values): 0.242 (active) | normalized growth (locus YGR092W, strain DBF2, hits give low values): 0.799 | normalized growth [1]: 0.317 (active) | normalized growth (locus YHR079C, strain IRE1, hits give low values): 0.712 | normalized growth (locus YHR082C, strain KSP1, hits give low values): 0.256 (active) | normalized growth (locus YHR205W, strain SCH9, hits give low values): 0.343 (active) | normalized growth (locus YIL147C, strain SLN1, hits give low values): 0.955 | normalized growth (locus YJL095W, strain BCK1, hits give low values): 0.424 (active) | normalized growth (locus YJR016C, strain ILV3, hits give low values): 0.973 | normalized growth (locus YJR066W, strain TOR1 (second series), hits give low values): 0.343 (active) | normalized growth (locus YJR066W, strain TOR1, hits give low values): 0.283 (active) | normalized growth (locus YKL048C, strain ELM1, hits give low values): 0.933 | normalized growth (locus YKL101W, strain HSL1, hits give low values): 0.817 | normalized growth (locus YKL193C, strain SDS22, hits give low values): 0.952 | normalized growth (locus YKL203C, strain TOR2, hits give low values): 0.53 (active) | normalized growth (locus YLR113W, strain HOG1, hits give low values): 0.184 (active) | normalized growth (locus YLR133W, strain CKI1, hits give low values): 0.749 | normalized growth (locus YML070W, strain DAK1, hits give low values): 0.587 (active) | normalized growth (locus YMR001C, strain CDC5, hits give low values): 0.952 | normalized growth (locus YMR205C, strain PFK2 (second series), hits give low values): 0.882 | normalized growth (locus YMR277W, strain FCP1, hits give low values): 0.943 | normalized growth (locus YNL006W, strain LST8, hits give low values): 0.979 | normalized growth (locus YNL020C, strain ARK1, hits give low values): 0.874 | normalized growth (locus YNL161W, strain CBK1, hits give low values): 0.951 | normalized growth (locus YNL183C, strain NPR1, hits give low values): 0.106 (active) | normalized growth (locus YNL207W, strain RIO2, hits give low values): 0.961 | normalized growth (locus YNL222W, strain SSU72, hits give low values): 0.918 | normalized growth (locus YNL307C, strain MCK1 (second series), hits give low values): 0.683 | normalized growth (locus YOL078W, strain AVO1, hits give low values): 0.948 | normalized growth (locus YOL136C, strain PFK27, hits give low values): 0.583 (active) | normalized growth (locus YOR061W, strain CKA2, hits give low values): 0.765 | normalized growth (locus YOR119C, strain RIO1, hits give low values): 0.471 (active) | normalized growth (locus YOR231W, strain MKK1, hits give low values): 0.732 | normalized growth (locus YOR329C, strain SCD5, hits give low values): 0.96 | normalized growth (locus YPL153C, strain RAD53, hits give low values): 0.661 | normalized growth (locus YPL209C, strain IPL1, hits give low values): 0.961 | normalized growth (locus YPL256C, strain CLN2, hits give low values): 0.209 (active) | normalized growth (locus YPR025C, strain CCL1, hits give low values): 0.954 | normalized growth (locus YPR106W, strain ISR1, hits give low values): 0.939 | normalized growth (locus YPR111W, strain DBF20, hits give low values): 0.946 | normalized growth (strain NNK1, hits give low values): 0.963 | normalized growth (strain TSCII, hits give low values): 0.937

Cc1onc(-c2ccccc2)c1-c1nc(CSc2ccc(C(F)(F)F)cn2)no1
normalized growth (locus YAL013W, strain DEP1, hits give low values): 1.03 | normalized growth (locus YBR229C, strain ROT2, hits give low values): 0.973 | normalized growth (locus YCL061C, strain MRC1, hits give low values): 0.991 | normalized growth (locus YDL101C, strain DUN1, hits give low values): 0.968 | normalized growth (locus YDR150W, strain NUM1, hits give low values): 1.02 | normalized growth (locus YEL061C, strain CIN8, hits give low values): 0.975 | normalized growth (locus YGR078C, strain PAC10, hits give low values): 1 | normalized growth [1]: 0.818 | normalized growth (locus YHR087W, strain rtc3, hits give low values): 0.984 | normalized growth (locus YJL187C, strain SWE1, hits give low values): 0.977 | normalized growth (locus YJR043C, strain POL32, hits give low values): 0.957 | normalized growth (locus YJR075W, strain HOC1, hits give low values): 0.995 | normalized growth (locus YLR039C, strain RIC1, hits give low values): 0.947 | normalized growth (locus YLR058C, strain SHM2 (second series), hits give low values): 0.957 | normalized growth (locus YLR085C, strain ARP6, hits give low values): 1.06 | normalized growth (locus YLR262C, strain YPT6, hits give low values): 0.93 | normalized growth (locus YML094W, strain GIM5, hits give low values): 1.02 | normalized growth (locus YMR219W, strain ESC1, hits give low values): 0.975 | normalized growth (locus YMR263W, strain SAP30, hits give low values): 0.971 | normalized growth (locus YMR307W, strain GAS1, hits give low values): 1.02 | normalized growth (locus YNL153C, strain GIM3, hits give low values): 1.02 | normalized growth (locus YNL298W, strain CLA4 (second series), hits give low values): 1.02 | normalized growth (locus YNL322C, strain KRE1, hits give low values): 0.964 | normalized growth (locus YNR030W, strain Alg12, hits give low values): 1.01 | normalized growth (locus YOL006C, strain TOP1, hits give low values): 0.946 | normalized growth (locus YPL055C, strain LGE1, hits give low values): 1.06 | normalized growth (locus YPL241C, strain CIN2, hits give low values): 0.93 | normalized growth (locus YPR135W, strain CTF4, hits give low values): 1.33
